PubChem BioAssay (NCATS)
Several values for one entry are separate records, joined by “and”; a condition that tells them apart may be missing. Identical values can stand only once. Inconclusive results are not listed. A call without a number means that no potency is given here. Some compounds were tested as several samples or in several runs, with calls that do not always agree. Activity calls are given as the source filed them. Calls come from the whole dose curve; as a rule, active = well fitted inhibition curve with a large enough effect; inconclusive = small, poorly fitted or top-dose-only effect; inactive = no such curve, though single readings can be large or run the other way.

Assay: Primary qHTS for inhibitors of nuclear receptor binding SET domain protein 2 (NSD2) in an RCH-ACV wild type WT cells (2C) (AID 1645877); note: nearly all actives have a fitted effect of over 70% in size
Conditions: RCH-ACV (leukaemia line) NSD2 WT (2C) viability, CellTiter-Glo, 72 h; series mostly up to 44.9 µM
Description: Assay Provider: Jonathan D. Licht, MD
University of Florida College of Medicine, Gainesville, FL
Mutations in epigenetic regulators are common in relapsed pediatric acute lymphoblastic leukemia (ALL). Here, we uncovered the mechanism underlying the relapse of ALL driven by an activating mutation of the NSD2 histone methyltransferase (p.E1099K). […] Correction of this mutation restored glucocorticoid sensitivity. The transcriptional response to glucocorticoids was blocked in NSD2 mutant cells due to depressed glucocorticoid receptor (GR) levels and the failure of glucocorticoids to autoactivate GR expression. […] Pre-treatment of NSD2 p.E1099K cell lines and PDX samples with PRC2 inhibitors reversed glucocorticoid resistance in vitro and in vivo.
High-throughput drug screening of isogenic RCH-ACV cell lines was performed at the National Center for Advancing Translational Science (NCATS), National Institutes of Health as previously described (1). Briefly, isogenic RCH-ACV NSD2 p.E1099K mutant (9B) and WT cells (2C) were plated at 500 cells/well in a 1536-well plate with a 72-hour incubation with compounds prior to addition of CellTiter-Glo to assess cell viability. NCATS libraries screened include: NPC, MIPE 5.0, Kinase and NPACT. To determine compound activity in the qHTS assay, the concentration-response data for each sample was plotted and modeled by a four-parameter logistic fit yielding IC50 and efficacy (maximal response) values. The area under the curve (AUC) of the dose-response curve ensures both efficacy (magnitude of cell killing) and potency (concentration that elicits cell killing) are accounted for in the analysis of activity.
1. Tobie D Lee, Olivia W Lee, Kyle R Brimacombe, Lu Chen, Rajarshi Guha, Sabrina Lusvarghi, Bethilehem G Tebase, Carleen Klumpp-Thomas, Robert W Robey, Suresh V Ambudkar, Min Shen, Michael M Gottesman, Matthew D Hall. A High-Throughput Screen of a Library of Therapeutics Identifies Cytotoxic Substrates of P-glycoprotein. Mol Pharmacol. 2019, Nov;96(5):629-640.

Row | Structure (SMILES) | Potency
1 | COc1cccc2cc(-c3nc(C4CCC(C(=O)O)CC4)n4ncnc(N)c34)[nH]c12 (stereo not given) | 4.68 µM (active) and 820 nM (active)
2 | CS(=O)(=O)c1ccc(C(=O)Nc2ccc(Cl)c(-c3ccccn3)c2)c(Cl)c1 | inactive
3 | O=C1CCC(N2C(=O)c3ccccc3C2=O)C(=O)N1 (stereo not given) | inactive
4 | CCc1ccc(CCOc2ccc(CC3SC(=O)NC3=O)cc2)nc1 (stereo not given) | inactive
5 | Cc1[nH]c(=O)c(C#N)cc1-c1ccc2nccn2c1 | inactive
6 | Cc1cc(Nc2nc(N[C@@H](C)c3ncc(F)cn3)ncc2Cl)n[nH]1 | 2.05 µM (active) and 3.72 µM (active)
7 | COc1ccc(CCN2CCN(CCCc3ccccc3)CC2)cc1OC | inactive
8 | C1COC(NC(C2CC2)C2CC2)=N1 | inactive
9 | OCCC#Cc1nc(-c2ccc(F)cc2)c(-c2ccncc2)n1CCCc1ccccc1 | 18.4 µM (active) and 9.34 µM (active)
10 | O=c1[nH]cnc2[nH]ncc12 | inactive
11 | c1ccc([C@H]2CN3CCSC3=N2)cc1 | inactive
12 | CCC(C)(C)C(=O)O[C@H]1C[C@@H](C)C=C2C=C[C@H](C)[C@H](CC[C@@H]3C[C@@H](O)CC(=O)O3)[C@H]21 | 8.33 µM (active)
13 | Nc1nc2ccc(OC(F)(F)F)cc2s1 | 20.9 µM (active)
14 | OC(CCN1CCCCC1)(c1ccccc1)C1CC2C=CC1C2 (stereo not given) | inactive
15 | CNCc1ccc(-c2[nH]c3cc(F)cc4c3c2CCNC4=O)cc1 | 7.28 µM (active) and 7.42 µM (active)
16 | Cn1cnc([N+](=O)[O-])c1Sc1ncnc2nc[nH]c12 | 1.35 µM (active) and 944 nM (active) and 3.72 µM (active)
17 | Cc1csc(NC(=O)c2sc3nc4c(c(C(F)(F)F)c3c2N)CCC4)n1 | inactive
18 | CCOc1ccn(-c2ccc(F)cc2)c(=O)c1C(=O)Nc1ccc(Oc2ccnc(N)c2Cl)c(F)c1 | 8.17 µM (active) and 7.42 µM (active)
19 | CCN(c1ccccc1)c1cc(NC)[n+](C)c(C)n1 | inactive
20 | O=NN(CCCl)C(=O)NCCCl | inactive

Row | Structure (SMILES) | Potency
21 | Cc1cnc(NC(=O)C2=C(O)c3ccccc3S(=O)(=O)N2C)s1 | inactive
22 | CN(C)c1ccc(C2Nc3ccc4ccccc4c3C3=C2C(=O)CC(C)(C)C3)cc1Br (stereo not given) | inactive
23 | O=c1[nH]c(-c2ccc(C(F)(F)F)cc2)nc2c1CSCC2 | inactive
24 | c1ccc(-c2nn3c(c2-c2ccnc4cc(OCCN5CCOCC5)ccc24)CCC3)nc1 | 16.6 µM (active)
25 | O=C(c1cc(Cc2n[nH]c(=O)c3ccccc23)ccc1F)N1CCN(C(=O)C2CC2)CC1 | 3.72 µM (active)
26 | O=C(NOC[C@H](O)CO)c1ccc(F)c(F)c1Nc1ccc(I)cc1F | inactive
27 | NC(=O)c1ccc(-c2nc(-c3ccc4c(c3)OCCO4)c(-c3ccccn3)[nH]2)cc1 | inactive
28 | Clc1ccc(Nc2nnc(Cc3ccncc3)c3ccccc23)cc1 | 13.3 µM (active) and 8.33 µM (active)
29 | CN(C)c1ccc(Nc2nc(N)n(C(=O)c3c(F)cccc3F)n2)cc1 | 0.833 µM (active)
30 | Nc1ccc(S(=O)(=O)Nc2ccnn2-c2ccccc2)cc1 | inactive
31 | Nc1nc2c(ncn2COCCO)c(=O)[nH]1 | inactive
32 | O=C(C1CC1)N1CC[C@@H](Cn2c(-c3ccc(-c4ccc5occc5c4)cc3)nc3cnccc32)C1 | 16.6 µM (active)
33 | CC(C)OC(=O)C1=CN(C(=O)c2ccc(F)c(F)c2)CC(C)(C)c2c1[nH]c1ccccc21 | inactive
34 | S=C(NCc1ccc2c(c1)OCO2)N1CCN(c2ncnc3c2oc2ccccc23)CC1 | 8.17 µM (active)
35 | O=C1CCc2cc(OCCCCc3nnnn3C3CCCCC3)ccc2N1 | 21.1 µM (active)
36 | CCCCCCCc1ccc(CCc2cccc(O)c2C(=O)O)cc1 | inactive
37 | COCCNCCCn1c(C(=O)CF)c(-c2ccc(C)cc2)c2c(N)ncnc21 | 16.6 µM (active)
38 | CCc1cc(Nc2nccc(-c3c(-c4ccc(OC)c(C(=O)Nc5c(F)cccc5F)c4)nc4ccccn34)n2)c(OC)cc1N1CCC(N2CCN(S(C)(=O)=O)CC2)CC1 | inactive and 5.9 µM (active)
39 | CN1CCN(CCCN2c3ccccc3Sc3ccc(C(F)(F)F)cc32)CC1 | 23.7 µM (active) and 16.6 µM (active)
40 | Cc1cc([C@@H](C)Nc2ccccc2C(=O)O)c2nc(N3CCOCC3)cc(=O)n2c1 | 2.51 µM (active) and 1.66 µM (active)
